Source: PubChem
Only some compounds are listed: those with a hit (about 2.4% of all), similar ones and a draw of the others.
HTT-AS act = Primary qHTS for Identification of Small Molecule Activators of Huntingtin-Antisense Promoter Activity; HEK293 HTT-AS promoter firefly luciferase reporter, 24 h; response scale: percent change from vehicle, -100% = no light; 48,000 compounds, 0.24% hits; AID 1508624, 2021; Potency, µM (top dose mostly 57.5 µM), for inactives: at the top dose activity change, positive = activation, usual class: activators; note: nearly all actives have a fitted effect of over 55% in size
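HEK293 Fluc reporter, 2,500 cells/well, 24 h pre-culture; cpds up to 57.5 uM final, 24 h 37 degrees C; Dual-Glo, 10 min RT; normalized vehicle = 0%, zero RLU = -100%.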
NTMT1 inh = Primary qHTS for Inhibitors of N-terminal methyltransferase 1 (NTMT1): MTaseGlo Assay; NTMT1 MTase-Glo SAH luminescence, purified enzyme; Potency, µM (top dose mostly 114 µM), inactives show at the highest dose activity change, negative = inhibition, usual class: inhibitors; 59,000 compounds, 2.5% hits; AID 1645870, 2021;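 note: plate controls were DMSO vehicle for no effect and no enzyme for full effect; nearly all actives have a fitted effect of over 65% in size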
Target sequence (Q9BV86 whole entry, looked up): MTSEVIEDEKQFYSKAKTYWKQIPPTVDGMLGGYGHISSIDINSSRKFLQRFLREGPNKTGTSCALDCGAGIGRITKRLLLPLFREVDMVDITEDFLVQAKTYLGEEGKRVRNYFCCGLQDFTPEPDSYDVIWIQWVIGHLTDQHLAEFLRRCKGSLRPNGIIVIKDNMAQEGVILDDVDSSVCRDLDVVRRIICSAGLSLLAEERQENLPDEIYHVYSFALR
HTT prom inh = Primary qHTS for Identification of Small Molecule Inhibitors of Huntingtin Promoter Activity | HEK293 HTT promoter firefly luciferase reporter, 24 h | Potency, µM (doses to about 57.5 µM), for inactives: at the highest dose activity change, negative = inhibition, most hits filed as inhibitors | 48,000 compounds, 0.93% hits | AID 1508623, 2021; note: nearly all actives have a fitted effect of over 50% in size
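Luminescence was read after Dual-Glo reagent and a 10 min room-temperature incubation. Values were normalized to vehicle (0% activity) and zero RLU (-100% activity). Reporter HEK293 cells had been exposed to compounds (up to 57.5 uM final) for 24 h.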
* marks the source's active call; other numbers are inactive results; ? = inconclusive; · = no result shown; ! = a repeat was not active; [ ] = dose if it differs, or a comment. Calls come from the whole dose curve; as a rule, active = well fitted curve in the direction sought with a large enough effect; inconclusive = small, poorly fitted or top-dose-only effect, or another doubt; inactive = no such curve, though single readings can be large; an effect the other way counts as inactive or inconclusive. Potency is the fitted concentration of half-maximal effect.

SMILES	HTT-AS act	NTMT1 inh	HTT prom inh
CCOc1ccc(NCc2cccn2-c2nnc(N3CCC(C(=O)NCc4ccc(C)cc4)CC3)s2)cc1	-52%	2%	14µM*
Cc1cccc(C)c1NC(=O)Cn1c(=O)n(Cc2ccc(C(=O)NCc3ccco3)cc2)c(=O)c2sccc21	-5%	?	-13%
COc1ccccc1-n1cnc2cc(C(=O)N3CCCCC3)ccc21	·	11%	·
Cc1ccccc1-c1nc2c3c(-c4ccccc4)c(-c4ccccc4)oc3ncn2n1	-3%	14%	-9%
CC(=O)N[C@H](Cc1ccc(O)cc1)C(=O)N[C@H](CCCN=C(N)N)C(=O)N[C@H](Cc1ccccc1)C(N)=O	·	2%[57.5 µM]	·
CN1C[C@@H]2c3ccccc3Oc3ccc(Cl)cc3[C@H]2C1	·	-2%	·
Cc1ccc(NC(=O)c2cc(-c3cccs3)on2)cc1C	8.9µM*	27%	63%
COc1cccc(NCc2ccc(O)c3ncccc23)n1	·	-17%	·
C=CC(C)(C)C12CC3C(=O)N4C(CC5(C(C)(C)C=C)c6ccccc6NC45)C(=O)N3C1Nc1ccccc12 (stereo not given)	·	6%[29.8 µM]	·
COC1CC(O[C@H]2CC[C@@]3(C)C(=CC[C@]4(O)C3[C@H](OC(C)=O)[C@@H](OC(=O)c3ccccc3)[C@]3(C)[C@@H](C(C)=O)CC[C@@]34O)C2)OC(C)C1OC1CC(OC)C(OC2CC(OC)C(OC3OC(C)C(OC4OC(CO)C(O)C(O)C4O)C(OC)C3O)C(C)O2)C(C)O1 (stereo not given in full)	·	7%[6.45 µM]	·
COc1ccc(-c2noc(CSc3nc4ccccc4[nH]3)n2)cc1	-44%	-10%	?
CSc1ccc(CNc2ncnc3ccc(-c4c(C)noc4C)cc23)cc1	·	13%	·
Cc1cccc(N2CCN(C(=O)C3CCN(c4ncnc5c4nc4n5CCCCC4)CC3)CC2C)c1 (stereo not given)	-76%	-6%	25µM*
CN(Cc1ccc(-c2ccccc2)cc1)c1nc(-c2ccccc2C(F)(F)F)nc2ccccc12	·	-1%	·
COc1ccc(C(=O)CSc2nc(C)cc(C)c2C(=O)Nc2ccccc2C)cc1	-6%	2.8µM*	-27%
Cc1cc(OCCCSc2nc(-c3ccc(C(C)(C)C)cc3)nc3cc(=O)[nH]n23)ccc1Cl	-15%	50µM*!	-13%
COC(=O)c1c(NC(=O)c2ccccc2C(=O)O)sc2c1CCCC2	-5%	?	2%
COc1ccc2nc(S(=O)(=O)Cc3ncc(C)c(OC)c3C)[nH]c2c1	·	11%[57.5 µM]	·
OCCCc1ccccc1	1%	-12%[57.5 µM]	-4%
Cc1cccc(CNc2ncnc3ccc(-c4cccc(Cl)c4)cc23)c1	·	6%	·
NC(=O)[C@@H]1CC[C@H](c2ccc(OCc3ccccc3F)cc2)N1	·	3%[57.5 µM]	·
CCNCCS(=O)(=O)NC[C@@]1(c2ccccc2)SC(NC(=O)C(C)(C)C)=NN1C(=O)C(C)(C)C	·	9%	·
CCOC(=O)c1cc(C)n(CC2CCC(C(=O)Nc3cccc(Cl)c3)CC2)c1C (stereo not given)	-17%	3%	?
COc1cc(F)c(F)c(Nc2ccc(I)cc2F)c1NS(=O)(=O)C1(CC(O)CO)CC1 (stereo not given)	·	-25%[57.5 µM]	·
O=C(Cc1ccccc1)Nc1cccc(-c2cn3cccnc3n2)c1	11µM*	-2%	53%
SMILES	HTT-AS act	NTMT1 inh	HTT prom inh
CC(=CC(=O)Nc1ccccc1C(=O)O)c1ccc2ccccc2c1	0%	34µM*	9%
COc1cc2nc(=NC(=O)c3cccnc3)n3c(c2cc1OC)NCC3	·	-1%[57.5 µM]	·
O=C(Nc1ccccc1)C1CCN(c2ncc(-c3ccc4c(c3)OCCCO4)s2)CC1	·	21%[379 µM]	·
CCCCNc1ncc2c(-c3ccc(S(=O)(=O)N4CCOCC4)cc3)nn(C3CCC(O)CC3)c2n1 (stereo not given)	·	14%[57.5 µM]	·
COc1ccc(S(=O)(=O)N2CCC[C@H]2C(=O)Nc2cc(C)cc(C)c2)cc1	·	-3%[57.5 µM]	·
O=C(O)/C(S)=C/c1ccc(I)cc1	·	79µM*	·
Cc1ccc(NS(=O)(=O)c2ccc3c(c2)CCCN3C(=O)C2CCC2)c(C)c1	-13%	4%	?
C=C1C(=O)OC[C@H]2C(C(=O)O)=CC3CC(C)(C)C[C@@]132 (stereo not given in full)	·	1%[57.5 µM]	·
O=c1ccc2ccc(O)c(O)c2o1	-93%	-19%[57.5 µM]	?
Cc1ccn2c(Nc3ccccc3C)c(-c3ccccn3)nc2c1	-46%	2%	?
CC#CC(=O)N1CC[C@@H](n2c(=O)n(-c3ccc(Oc4ccccc4)cc3)c3c(N)ncnc32)C1	·	71µM*	·
Cc1ccc(Cl)cc1-n1ncc2c(N3CCN(Cc4ccccc4)CC3)ncnc21	-95%	-3%	13µM*
COCC(=O)NCCc1nc2ccccc2n1CCOc1ccc(C)cc1	·	6%[57.5 µM]	·
CCc1ccc(NCc2cccn2-c2nnc(N3CCCCCC3)s2)cc1	-79%	-5%	10µM*
CCOC(=O)C1CCCN(C(=O)c2cc3c(Cl)nc4ccccc4c3s2)C1 (stereo not given)	-84%	-1%	5µM*
N#Cc1ccc(NC(=O)Nc2nnc(-c3ccncc3)s2)cc1	·	-13%	·
S=C(Nc1ccccn1)c1ccccn1	·	8.9µM*	·
COc1cc(OC)c(NC(=O)Nc2ccccc2OCc2cc(=O)n3cc(C)ccc3n2)cc1Cl	11%	-11%	15%
Cc1ccc(NS(=O)(=O)c2ccc3c(c2)C2C=CCC2C(c2ccc(C(=O)O)cc2)N3)cc1C (stereo not given)	·	25µM*	·
COc1ccccc1N1CCN(c2ccc(NC(=O)c3ccc(C)cc3)cc2C(=O)O)CC1	7%	?	-20%
Cc1ccc(NS(=O)(=O)c2ccc3c(c2)CCCN3C(=O)C2CCC2)cc1Cl	-28%	-16%	22µM*
O=C1c2c(O)ccc(O)c2C(=O)c2c(NCCNCCO)ccc(NCCNCCO)c21	-64%	28µM*!	?
CC(=O)Nc1sc2c(c1-c1ncco1)CCNC2	·	2%	·
COc1cc2ccccc2cc1C(=O)N1CCN(c2nc3ccc(F)cc3s2)CC1	-42%	2%	?
COc1ccc(NS(=O)(=O)c2cc(Br)cc3c2N(C(=O)C2CC2)CC3)cc1OC	-44%	?	5.6µM*
Cc1ccc(NCc2cccn2-c2nnc(N3CCC(C(=O)NCCc4ccc(Cl)cc4)CC3)s2)cc1	-32%	13%	?
Cc1ccccc1C(=O)N1CCc2cc(-c3nc(NC(=O)c4ccc5c(c4)OCO5)sc3C)ccc21	·	4%	·
O=C(Cn1c(=O)n(Cc2ccccc2)c(=O)c2sc3ccccc3c21)NCc1ccccc1Cl	-11%	-2%	-15%
O=C1NC(=O)C(=Cc2ccc(-c3ccc(F)cc3O)o2)S1	?	24µM*	10%
CCCCOc1ccc(C(=O)N2CCC(c3nc4ccccc4o3)CC2)cc1	-23%	-10%	?
